Results published in PubChem BioAssay (NCI).
About 79,000 compounds went through this panel and 15% of them were active in at least one assay; those are over-represented in the sample as a whole. Activity calls are given as the source filed them. Rule as the data show it: active = growth inhibition above about 70%; inactive = the rest.

What was measured:
[1] = NCI Yeast Anticancer Drug Screen. Data for the rad50 strain (AID 155);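 also: 0% = growth of vehicle-only cultures of the same strain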; conditions: S. cerevisiae rad50 strain growth inhibition; at 50.0 µM; hits give high values
Method in brief: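 Inhibition values express reduced yeast growth in compound-treated cultures relative to vehicle-treated controls.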

[2] = NCI Yeast Anticancer Drug Screen. Data for the mec2-1 strain (AID 157); conditions: S. cerevisiae mec2-1 strain, at 50.0 µM, hits give high values
Method in brief: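 Compounds were applied to mec2-1 yeast cells. Their growth was then compared with that of vehicle-treated cultures to give growth inhibition.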

[3] = NCI Yeast Anticancer Drug Screen. Data for the sgs1 mgt1 strain (AID 161);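 also: 0% = growth of cultures given vehicle only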; conditions: S. cerevisiae sgs1 mgt1 strain, at 50.0 µM, hits give high values
Method in brief: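 Percent growth inhibition was derived by comparing compound-exposed mutant yeast with vehicle-exposed cultures. The strain carries alterations in DNA damage repair.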

[4] = NCI Yeast Anticancer Drug Screen. Data for the cln2 rad14 strain (AID 165);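 also: 0% = growth equal to vehicle treated cultures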; conditions: S. cerevisiae cln2 rad14 strain, at 50.0 µM, hits give high values
Method in brief: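 Strain: cln2 rad14 yeast, altered in cell cycle control and DNA damage repair. Read-out: growth inhibition vs vehicle.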

[5] = NCI Yeast Anticancer Drug Screen. Data for the bub3 strain (AID 167); conditions: S. cerevisiae bub3 mutant strain, at 50.0 µM, hits give high values
Method in brief: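 Steps: expose the mutant yeast strain to compound; grow alongside vehicle-treated cultures; measure growth; express inhibition against the vehicle cultures.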

[6] = NCI Yeast Anticancer Drug Screen. Data for the mlh1 rad18 strain (AID 175); conditions: S. cerevisiae mlh1 rad18 strain growth inhibition; at 50.0 µM; hits give high values
Method in brief: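 A repair-deficient yeast strain is exposed to test compound, and growth is scored relative to vehicle-treated controls.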

Measured: growth inhibition

CCCC(C)C(=O)OC(C)CC(C)C (configuration not stated)
inactive: [1] 31% | [2] 15.9% | [3] 21.9% | [4] -0.75% | [5] 20.9% | [6] 15.6%

C=CCOc1cc2c(cc1C(C)c1ccc(OC)cc1)OCO2 (configuration not stated)
inactive: [1] 12.3% | [2] 0.75% | [3] 5.95% | [4] -10.3% | [5] 14.5% | [6] -0.6%

CC(C)CC(=O)OC1=C(O)C(=O)C(OC(=O)CC(C)C)=C(O)C1=O
inactive: [1] -5.45% | [2] -13.7% | [3] 2.1% | [4] -62.4% | [5] 0.1% | [6] 5.65%

[N-]=[N+]=Nc1ncnc2c1sc(=S)n2-c1ccccc1
inactive: [1] -6.65% | [2] 21.1% | [3] -24.1% | [4] 3.6% | [5] 15.8% | [6] -2.4%

CCCC(=O)C1=C(O)C(CC2=C(O)C(C)(C)C(=O)C(C(=O)CCC)=C2O)=C(O)C(C)(C)C1=O
inactive: [1] 26.3% | [2] -12.4% | [3] -2.5% | [4] 1% | [5] -0.15% | [6] 1.3%

N#CC(C(=O)/C(=N\NC(N)=O)C(C#N)c1ccc(Cl)cc1)c1ccc(Cl)cc1 (configuration not stated)
inactive: [1] -33.6% | [2] -7.25% | [3] -22.1% | [4] 2.4% | [5] -7.05% | [6] -4.3%

CC1(C)C=Cc2c(ccc3[nH]c4occc4c(=O)c23)O1
inactive: [1] 23.4% | [2] -21.8% | [3] -16.8% | [4] 14.2% | [5] 11.4% | [6] -0.3%

COc1ccc(C=O)c(C(=O)O)c1OC
inactive: [1] -7.7% | [2] -52.9% | [3] -2.8% | [4] 17.2% | [5] -20.2% | [6] -3.7%

C/C=C1/CN2CCc3c([nH]c4ccccc34)C2CC1C(Cc1c[n+]2c(c3[nH]c4ccccc4c13)CC1C(C(=O)OC)=COC(C)C1C2)C(=O)OC (configuration not stated)
inactive: [1] 13.4% | [2] -25.6% | [3] -21.4% | [4] 17.1% | [5] -22.2% | [6] -12.3%

Cc1cccc(/C=N/NC(=S)NCCc2ccccn2)n1
inactive: [1] -17.4% | [2] -33.8% | [3] 14.2% | [4] 0.8% | [5] 9.55% | [6] -2.85%

CC1N=C(SCc2ccc(Cl)cc2)N2C(C)N=C(SCc3ccc(Cl)cc3)N12 (configuration not stated)
inactive: [1] -12.7% | [2] -40% | [3] 5.8% | [4] 2.7% | [5] 5.6% | [6] -6.95%

CCOC(=O)c1c(Br)c2c3ccccc3c3ccccc3n2c1C
inactive: [1] 1.7% | [2] -4.9% | [3] -3.75% | [4] -11.8% | [5] 1.8% | [6] 7.25%

S=C(S)NC1CCN(Cc2ccccc2)CC1
inactive: [1] 56.4% | [2] 30.6% | [3] 49% | [4] 48% | [5] 61.5% | [6] 26.1%

Cc1cc2nc(Oc3ccccc3)nc(=O)n2o1
inactive: [1] 2.3% | [2] 0.4% | [3] 6.7% | [4] -2.05% | [5] 11.8% | [6] -9.2%

C1COC2OCCOC2O1 (configuration not stated)
inactive: [1] 5.2% | [2] -2.05% | [3] 4.6% | [4] -2.55% | [5] 1.4% | [6] 0.7%

Cc1ccc(S(=O)(=O)CCC(=O)c2ccccc2)cc1
inactive: [1] 9.3% | [2] 16% | [3] 0.95% | [4] 1.3% | [5] 3.25% | [6] 14.6%

OC1(c2ccccc2)C=C(c2ccccc2)C=C(c2ccccc2)O1 (configuration not stated)
inactive: [1] -5.95% | [2] 10.7% | [3] -1.05% | [4] 0.9% | [5] 8.05% | [6] -2.55%

CCOC(=O)C(O)C(O)C(O)C(O)C(=O)OCC (configuration not stated)
inactive: [1] 5.6% | [2] -8.15% | [3] 1.9% | [4] -2.35% | [5] -7.7% | [6] -8.75%

O=C(Cc1cc2c(cc1[N+](=O)[O-])OCO2)c1c[nH]c2ccc(Br)cc12
inactive: [1] 6.45% | [2] -3.9% | [3] 19.6% | [4] 18.5% | [5] -2.2% | [6] 7.55%

Cn1nc(-c2cccc(N)c2)cc1Cl
inactive: [1] -17.6% | [2] -10.4% | [3] 3.75% | [4] -39.5% | [5] -15.6% | [6] 2.95%

Cc1nc(Cc2n[nH]c(C)n2)n[nH]1
inactive: [1] 14.4% | [2] -6.65% | [3] 11.9% | [4] 15.2% | [5] 3.4% | [6] 14.3%

N#CCc1ccc(-c2ccccc2)cc1
inactive: [1] -2.75% | [2] 20.9% | [3] 3.3% | [4] -31.9% | [5] -19.6% | [6] 6.25%

CCOC(=O)c1ccc(CCCN)cc1
inactive: [1] -17.8% | [2] -13.2% | [3] 12.9% | [4] -28.2% | [5] -10% | [6] 0.65%

Cc1ccc(C2=Nc3ccccc3SC(c3cccc([N+](=O)[O-])c3)C2)cc1 (configuration not stated)
inactive: [1] 11.2% | [2] -12.6% | [3] 11.8% | [4] -9.25% | [5] -6.2% | [6] -1.8%

CCCCOc1ccc(C=Nc2ccc(C)cc2)cc1
inactive: [1] -6.15% | [2] -6.2% | [3] -2.45% | [4] -8.5% | [5] 7.3% | [6] -20.7%

CCN1CCCC(Nc2cc(C)nc(/N=C(\N)Nc3ccc(Cl)c(Cl)c3)n2)C1 (configuration not stated)
active: [1] 97.2% | [2] 98% | [3] 98.4% | [4] 87.3% | [5] 96.1% | [6] 98%

CC(C)CCC[C@@H](C)[C@H]1CC[C@H]2[C@@H]3CC[C@H]4N(C)[C@@H](Cc5ccccc5)CC[C@]4(C)[C@H]3CC[C@]12C
inactive: [1] 21.8% | [2] 27.6% | [3] 32.5% | [4] 24.7% | [5] 15.4% | [6] -0.05%

COc1cc(N(Cc2ccc3oc(=O)c(-c4ccccc4)nc3c2)Cc2ccc3oc(=O)c(-c4ccccc4)nc3c2)cc(OC)c1OC
inactive: [1] 29.6% | [2] -2.45% | [3] 13.5% | [4] -35.1% | [5] 15% | [6] 9.15%

Cc1ccsc1C(=O)c1ccccc1[N+](=O)[O-]
inactive: [1] -3.65% | [2] -13.3% | [3] -6.7% | [4] -20.8% | [5] -7.35% | [6] 6.25%

Cc1ccc(C2[C@H]3C(=O)N(c4ccc(Cc5ccc(N6C(=O)[C@@H]7ON(c8ccccc8)C(c8ccc(C)cc8)[C@@H]7C6=O)cc5)cc4)C(=O)[C@H]3ON2c2ccccc2)cc1 (some centres not stated)
inactive: [1] -23.9% | [2] -17.9% | [3] -8.1% | [4] 26.9% | [5] -5.75% | [6] -10.8%

CSc1ccc(NC(=O)Nc2cc(Cl)c(Cl)cc2C)cc1
inactive: [1] 4.7% | [2] 60.5% | [3] 46.8% | [4] -1.95% | [5] 35% | [6] 25.2%

O=C1CCC(=O)O1
inactive: [1] -8.6% | [2] 17% | [3] -11.7% | [4] 6.45% | [5] 3.95% | [6] -51.9%

CCc1nc(N)nc(N)c1-c1ccc(Cl)c([N+](=O)[O-])c1
inactive: [1] 4.35% | [2] 4.95% | [3] -8.35% | [4] -7.1% | [5] -31.1% | [6] -13.6%

CN(C)CCCN1c2ccccc2Sc2cnccc21
inactive: [1] 7.6% | [2] -8.2% | [3] -0.2% | [4] -0.05% | [5] -1.45% | [6] 15.3%

CCOC(=O)C(C)C(CCC#N)(C(=O)OCC)C(=O)OCC (configuration not stated)
inactive: [1] -9.9% | [2] -24.1% | [3] -24% | [4] -0.35% | [5] -11.8% | [6] -9.3%

Cc1ccccc1-c1nc2c([nH]1)c(=O)n(C)c(=O)n2C
inactive: [1] 32.8% | [2] -2.2% | [3] -10.2% | [4] -32.3% | [5] 0.25% | [6] 2.75%

CN(C)CCn1cnc2sc3ccccc3c21
inactive: [1] -8.35% | [2] -15.5% | [3] -23.8% | [4] 24% | [5] -6.35% | [6] -23.8%
